The record followed here is PubChem BioAssay (NCATS).

Values joined by “and” are separate entries in the source; they are usually repeats but may differ in a detail not shown here. Equal values may be shown once. Values without a mark were called inactive. Records with an inconclusive call do not appear. Active and inactive are the calls of the source. Unless noted, calls follow the shape of the dose curve; as a rule, active = well fitted inhibition curve with a large enough effect; inconclusive = small, poorly fitted or top-dose-only effect; inactive = flat fitted curve, though single readings scatter. Where a SMILES comes first, the peptide text is derived from it. Bridges are numbered along the chain shown (N, C = ends). [ ]: non-standard residue; d: D form. Orn = NCCC[C@H](N)C(=O)O; Mpa = O=C(O)CCS

Test [1] can be described thus: Drug repurposing screens with cells derived from glioblastoma tumor samples (AID 1345199). Also: nearly all actives have a fitted effect of over 40% in size. Also: potency is read from the fitted curve at half-maximal effect. As to activity, negative = cell killing: % is scaled to controls: 0 for no effect and ±100 for the full control effect. To be noted: GBM patient neurospheres viability, ATP luminescence, 48 h. In outline: (§1)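 Four patient lines of CD133+ GBM neurospheres were screened at several concentrations; hits were retested in those lines plus three slower-growing GBM lines, using 48-hour treatment and ATP-based viability.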

Test [2] deals with astro (control astrocytes). Described as above. To be noted: viability, ATP luminescence, 48 h; series mostly up to 45.9 µM. In short, it runs like this:
as §1

Test [3] addresses Nuclear receptor subfamily 1 group I member 2 (Rattus norvegicus) (UniProt Q9R1A7). Nature of the test: qHTS assay for small molecule activators of the rat pregnane X receptor (rPXR) signaling pathway (AID 651751; call rule not given here; also: 0% is about no effect). The note with it: rPXR reporter cells, luciferase (One-Glo), 24 h. For orientation: qHTS replaces the single test concentration by a dilution series.
A short description of test [4]: qHTS assay for small molecule activators of the human pregnane X receptor (PXR) signaling pathway (AID 720659; call rule not given here; also: 0% is about no effect). The note with it: DPX-2 HepG2 CYP3A4-luciferase, 24 h; series mostly up to 92.3 µM.
[5] abbreviates: at 45.9 µM (top of the series), tumour line B.
Where [6] appears, read: at 45.9 µM (top of the series), tumour line D.
Where [7] appears, read: at 46.1 µM (top of the series), tumour line C.
The mark [8] stands for this setting: at 46 µM (top of the series), tumour line A.

Chain of Nuclear receptor subfamily 1 group I member 2 (Rattus norvegicus) (Q9R1A7 whole entry, looked up): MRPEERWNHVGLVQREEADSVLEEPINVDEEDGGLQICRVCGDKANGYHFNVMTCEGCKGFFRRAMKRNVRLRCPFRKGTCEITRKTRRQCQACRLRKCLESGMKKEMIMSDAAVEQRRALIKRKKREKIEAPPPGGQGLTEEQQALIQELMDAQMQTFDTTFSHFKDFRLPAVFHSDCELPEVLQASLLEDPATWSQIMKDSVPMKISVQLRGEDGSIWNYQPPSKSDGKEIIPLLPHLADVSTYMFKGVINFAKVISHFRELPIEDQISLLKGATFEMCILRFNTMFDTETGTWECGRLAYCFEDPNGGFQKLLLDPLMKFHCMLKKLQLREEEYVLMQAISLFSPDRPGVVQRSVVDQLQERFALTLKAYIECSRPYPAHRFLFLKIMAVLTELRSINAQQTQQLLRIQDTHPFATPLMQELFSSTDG

With `N[C@@H](C(=O)N[C@H]1C(=O)N2C(C(=O)O)=C(Cl)CC[C@H]12)c1ccccc1`, the activity, negative = cell killing in test [1] (setting [5]) is 3.07%; in test [1] (setting [6]), -6.14%; in test [1] (setting [7]), -12.4%. The Potency result in test [2] was “inactive”.

For the compound `NNc1nnc(Cc2ccncc2)c2ccccc12`, the results for the activity, negative = cell killing in test [1] (setting [5]), in test [1] (setting [6]) and in test [1] (setting [7]) were -17.7%, -26.1% and -26.3%, respectively. Moreover, the Potency result in test [2] is “inactive”.

`CCCCCCCCCCCCCCCCCC(=O)OCCO`: the activity, negative = cell killing was -18.6% in test [1] (setting [5]), -21.2% in test [1] (setting [6]) and -6.14% in test [1] (setting [7]). Besides, the Potency entry in test [2] is “inactive”.

For `OC(CN1CCCCC1)c1cc(-c2ccccc2)on1` (stereo not given), the activity, negative = cell killing in test [1] (setting [5]) is -15.5%; in test [1] (setting [6]), -0.851%; in test [1] (setting [7]), 5.87%. For the same compound, in test [2], the Potency result is “inactive”.

With `CO[C@H]1[C@@H](O)[C@H](N)[C@@H](O[C@H]2O[C@H]([C@H](C)N)CC[C@H]2N)[C@H](O)[C@@H]1N(C)C(=O)CN`, the activity, negative = cell killing was -11.8% in test [1] (setting [5]), -4.2% in test [1] (setting [6]) and -7.2% in test [1] (setting [7]). Also, the Potency result in test [2] is “inactive”.

For `COC1=C(C(=O)O)N2C(=O)[C@@H](NC(=O)[C@H](N)C3=CCC=CC3)[C@H]2SC1`, the activity, negative = cell killing was -9.93% in test [1] (setting [5]), -11% in test [1] (setting [6]) and 6.55% in test [1] (setting [7]). For the same compound, in test [2], the Potency result is “inactive”.

Take `CCCCCCCCCC(=O)O`: the activity, negative = cell killing in test [1] (setting [5]) is -8.75%; in test [1] (setting [6]), -10.5%; in test [1] (setting [8]), -20.2%; in test [1] (setting [7]), -4.57%. In addition, the Potency entry in test [2] was “inactive”. In addition, the max response in test [3] was -3.39% and -5.8%. In addition, the outcome in test [4] was inactive.

In the case of `O=C(O)CC(O)(CC(=O)O)C(=O)O`, the activity, negative = cell killing in test [1] (setting [5]) is -4.79%; in test [1] (setting [6]) it was -16.4%; in test [1] (setting [8]) it was -28.2%; in test [1] (setting [7]), 8.12%. In test [2], the Potency entry is “inactive”. Also, in test [3], the max response is -3.16% and 0.294% and 0.384%. Further, in test [4], the result was inactive.

As for `COc1cc2[nH]c(C)c(CCN3CCN(c4ccccc4)CC3)c2cc1OC`, the results for the activity, negative = cell killing in test [1] (setting [5]) and in test [1] (setting [7]) were -18.7% and -15.6%, respectively. For the same compound, the Potency in test [1] (tumour line A) was 15.8 µM (active). Moreover, the Potency result in test [2] was “inactive”.

`O=C(O)c1cccc(/C=C2/C[C@@H]3[C@@H](/C=C/[C@@H](O)C4CCCCC4)[C@H](O)C[C@@H]3O2)c1`: the activity, negative = cell killing in test [1] (setting [5]) was -4.9%; in test [1] (setting [6]), -11.8%; in test [1] (setting [7]), -8.79%. Besides, the Potency result in test [2] is “inactive”.

For `O=C(O)[C@@H](O)[C@H](O)[C@H](O)[C@@H](O)C(=O)O` (tested in a mixture with another compound), the activity, negative = cell killing in test [1] (setting [5]) was -6.98%; in test [1] (setting [6]), -10.8%; in test [1] (setting [7]) it was -8.08%. Further, the Potency entry in test [2] was “inactive”.

On to `CC[C@H]1OC(=O)[C@H](C)[C@@H](O[C@H]2C[C@@](C)(OC)[C@@H](O)[C@H](C)O2)[C@H](C)[C@@H](O[C@@H]2O[C@H](C)C[C@H](N(C)C)[C@H]2O)[C@](C)(O)C[C@@H](C)[C@@H]2N[C@@H](COCCOC)O[C@@H]([C@H]2C)[C@]1(C)O`, for which the activity, negative = cell killing is -7.98% in test [1] (setting [5]) and -7.79% in test [1] (setting [7]). For the same compound, the Potency in test [1] (tumour line A) is 11.2 µM (active). The Potency entry in test [2] is “inactive”.

For `C=Cc1ccccc1`, the activity, negative = cell killing is -11.1% in test [1] (setting [5]), 3.17% in test [1] (setting [6]), -1.65% in test [1] (setting [8]) and 3.42% in test [1] (setting [7]). Further, in test [3], the max response was 2.91% and 3.44%. In test [4], the outcome was inactive.

Turning to `O=C(Nc1ccc(/C=C/c2ccc(NC(=O)c3cc(S(=O)(=O)O)c4cccnc4c3O)cc2S(=O)(=O)O)c(S(=O)(=O)O)c1)c1cc(S(=O)(=O)O)c2cccnc2c1O`, the activity, negative = cell killing in test [1] (setting [5]) was -15.1%; in test [1] (setting [6]), 6.57%; in test [1] (setting [7]), -10.9%. In test [2], the Potency result is “inactive”.

On to `O=C(CCCN1CCC(n2c(=S)[nH]c3ccccc32)CC1)c1ccc(F)cc1`, for which, in test [1] (setting [5]), the activity, negative = cell killing is -28.9%. Also, the Potency was 8.91 µM (active) in test [1] (tumour line A) and 11.2 µM (active) in test [1] (tumour line D). Also, the Potency result in test [2] is “inactive”.

For `CCOc1ccc(C[C@H]2NC(=O)CCSSC[C@@H](C(=O)N3CCC[C@H]3C(=O)N[C@@H](CCCN)C(=O)NCC(N)=O)NC(=O)[C@H](CC(N)=O)NC(=O)[C@H]([C@@H](C)O)NC(=O)[C@H]([C@@H](C)CC)NC2=O)cc1` ([Mpa][dY](Et)ITNCP[Orn]G-NH2; disulfide 1-6), the activity, negative = cell killing is -9.93% in test [1] (setting [5]), -4.59% in test [1] (setting [6]) and 3.43% in test [1] (setting [7]). Further, in test [2], the Potency result is “inactive”.

Turning to `C[C@H]1C[C@H]2[C@@H]3CCC4=CC(=O)C=C[C@]4(C)[C@@]3(F)[C@@H](O)C[C@]2(C)[C@@]1(O)C(=O)CCl`, the figures for the activity, negative = cell killing in test [1] (setting [5]), in test [1] (setting [6]) and in test [1] (setting [7]) were 1.74%, -15.9% and 12.3%, respectively. In addition, in test [1] (tumour line A), the Potency is 35.5 µM (active). Also, the Potency result in test [2] is “inactive”.

Turning to `CC1(C)S[C@@H]2[C@H](NC(=O)[C@H](N)c3ccccc3)C(=O)N2[C@H]1C(=O)OCOC(=O)[C@@H]1N2C(=O)C[C@H]2S(=O)(=O)C1(C)C`, the activity, negative = cell killing is -6.39% in test [1] (setting [5]), -14.9% in test [1] (setting [6]) and -15.8% in test [1] (setting [7]). Further, the Potency entry in test [2] was “inactive”.

On to `CCOC(=O)[C@H](CCc1ccccc1)N[C@H]1CCCN2CCC[C@@H](C(=O)O)N2C1=O`, for which the activity, negative = cell killing in test [1] (setting [5]) was -17.5%; in test [1] (setting [6]), -14.2%; in test [1] (setting [7]), 4.99%. Moreover, in test [2], the Potency entry was “inactive”.
